Reference: PubChem BioAssay (EPA / NIEHS)
“And” between values parts separate entries of the source, which are not always exact repeats. Equal entries are not always repeated. The source made the active and inactive calls. The calls were made as follows: active = hit-call score of the fitted dose curve at least 0.9, where 1 is the maximum; inactive = score below 0.9.

Read-out: C-C motif chemokine 2 (Homo sapiens) (UniProt P13500)
Test: BSK_KF3CT_MCP1: BioMAP Diversity Plus: KF3CT Assay for Monocyte Chemoattractant Protein 1 (MCP1/CCL2) Biomarker Activity (AID 2283073)
Conditions: primary human keratinocytes with fibroblasts; actives raise or lower the signal
Procedure: BSK_KF3CT is a cell-based, multiplexed-readout assay that uses keratinocytes and foreskin fibroblasts, a human skin primary cell co-culture, with measurements taken at 24 hours after chemical dosing in a 96-well plate.BSK_KF3CT_MCP1 is an assay component measured in the BSK_KF3CT assay. It measures MCP-1 antibody related to regulation of gene expression using ELISA technology.Data from the assay component BSK_KF3CT_MCP1 was analyzed into 1 assay endpoint. This assay endpoint, BSK_KF3CT_MCP1, was analyzed with bidirectional fitting relative to DMSO as the negative control and baseline of activity. Using a type of binding reporter, gain or loss-of-signal activity can be used to understand changes in the signaling as they relate to the gene CCL2. Furthermore, this assay endpoint can be referred to as a primary readout, because this assay has produced multiple assay endpoints where this one serves a signaling function. To generalize the intended target to other relatable targets, this assay endpoint is annotated to the cytokine intended target family, where the subfamily is chemotactic factor.
The levels of cell surface (or secreted, indicated by the prefix "s") biomarker endpoints were measured by ELISA. Overt cytotoxicity to cells in confluent adherent cultures (all systems other than the BT system) was assessed by measuring total protein levels using sulforhodamine B (SRB) staining in parallel cultures at the time of biomarker measurements, indicated as SRB endpoints. For proliferation assays for adherent cell types, individual cell types are cultured at sub-confluence and relative cell numbers quantified by SRB staining at time points optimized for each system (48 h: 3C and CASM3C systems; 72 h: BT and HDF3CGF systems; 96 h: SAg system). SRB was performed by staining cells with 0.1% SRB after fixation with 10% TCA and reading wells at 560 nm.Viability and proliferation of PBMC (T cells) was quantified by Alamar Blue reduction for the SAg and BT systems. For PBMC viability (referred to as PBMC Cytotoxicity within the assay endpoint names), cells were plated (75,000/well in a 96-well plate) and then chemical samples added for 1 h before addition of activators, SEB and TSST-1 (20 ng/mL final concentration each). Cells were incubated for 90 h. Then, Alamar Blue (20 uL/well) (Invitrogen, Cat DAL1100) was added for 6 h, and the plates were read with a fluorescence microplate reader at 546/580 nm (excitation/emission). For PBMC proliferation, cells were plated and activated as above but incubated for only 16 h prior to addition of Alamar Blue. Plates were read after 6 h.

| SMILES | outcome | AC50 |
| --- | --- | --- |
| COc1ccc(C(=O)c2ccccc2O)c(O)c1 | inactive | – |
| CC(C)C1OCCN1CCOC(=O)NCCCCCCNC(=O)OCCN1CCOC1C(C)C (configuration not stated) | inactive | – |
| CCCCCCCCCCC1CO1 (configuration not stated) | – | 20 µM (active) |
| C1CN(CCOCCN2CCOCC2)CCO1 | inactive | – |
| CN(C)c1ccc(C(c2ccccc2)c2ccc(N(C)C)cc2)cc1 | inactive | – |
| CN(C)CCC(c1ccc(Cl)cc1)c1ccccn1 (configuration not stated) | inactive | – |
| Cc1c(C(N)=O)cc([N+](=O)[O-])cc1[N+](=O)[O-] | inactive | – |
| CN(C)Cc1cc(C(C)(C)C)c(O)c(C(C)(C)C)c1 | inactive | – |
| Oc1cccc2ccccc12 | inactive | – |
| COc1cc(CNC(=O)CCCC/C=C/C(C)C)ccc1O | inactive | – |
| CC(C)CC(=O)CC(C)CC(C)C (configuration not stated) | – | 37.1 µM (active) |
| Cc1cc(-n2nc3ccc(Cl)cc3n2)c(O)c(C(C)(C)C)c1 | inactive | – |
| Cc1cccnc1 | inactive | – |
| COC(=O)/C=C\C(=O)OC | inactive | – |
| COc1ccccc1Oc1c(NS(=O)(=O)c2ccc(C(C)(C)C)cc2)nc(-c2ncccn2)nc1OCCO | inactive | – |
| CCCCCCCCCCCCCCCCCC[N+](C)(C)C | – | 3.36 µM (active) |
| OC(C(F)(F)F)(C(F)(F)F)C(O)(C(F)(F)F)C(F)(F)F | – | 7.89 µM (active) and 7.97 µM (active) |
| CC[N+](CC)(CC(=O)Nc1c(C)cccc1C)Cc1ccccc1 | inactive | – |
| CC[N+](CC)(CC(=O)Nc1c(C)cccc1C)Cc1ccccc1 (tested in a mixture with another compound) | inactive | – |
| CCCCCCCCCC/C=C/C1CC(=O)OC1=O (configuration not stated) | inactive | – |
| O=C(C(=O)c1ccccc1)c1ccccc1 | inactive | – |
| O=[N+]([O-])c1cc(S(=O)(=O)Nc2ccccc2)ccc1Nc1ccccc1 | – | 25.3 µM (active) and 23.6 µM (active) |
| CCCCC(CC)COC(=O)C=Cc1ccc(OC)cc1 (configuration not stated) | inactive | – |
| CCC[Si](OC(C)=O)(OC(C)=O)OC(C)=O | inactive | – |
| Sc1nc2ccccc2s1 | inactive | – |
| CCCCCCC(O)CCCCCCCCCCC(=O)OC (configuration not stated) | inactive | – |
| CCC(C)=NO | inactive | – |
